Common to all, as to settings: concentration: 1 μM, replicates: in singlicate; n = 1
Experiment [1] has as its system FGFR1.
For experiment [2], the system named is FGFR2.
Experiment [3] relates to FGFR3.
For experiment [4], the system named is FGFR4.
The subject of experiment [5] is FGR.
Experiment [6] has as its system FLT1.
The test system of experiment [7] is FLT3-autoinhibited.
Experiment [8] has as its system FLT3.
The subject of experiment [9] is FLT4.
Experiment [10] relates to FRK.
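Note: KINOMEscan kinase panel screen.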

With `COc1cc(Nc2nccc(N3CCC(NC(=O)Nc4cccc(C(C)=O)c4)C3)n2)cc(OC)c1OC` (centres unmarked) [GSK1379753], the “%Inh” value in [1] is 3%; in experiment [2], 0%; in experiment [3], 9%; in experiment [4], 14%; in experiment [5], 14%; in [6], 19%. In addition, the “%Inh” value in [7] was 0%; in experiment [8], 63%; in experiment [9] it was 6%; in [10], 0%.

Take `C[C@@H]1CC[C@@H](C(=O)Nc2ccccc2)CN1c1cc(-c2ccc3c(N)n[nH]c3c2)nc(N)n1` [GSK2286062]: the “%Inh” value in experiment [1] is listed as 0%; in experiment [2], 0%; in experiment [3], 4%; in [4] it was 0%; in [5], 19%; in experiment [6], 0%. The “%Inh” value in [7], in [8], in experiment [9] and in [10] was 0% throughout.

Regarding `COc1ccc(CNC(=O)NC2CCN(c3ccnc(Nc4ccc(F)cc4)n3)CC2)cc1` [GSK1379788], the “%Inh” value in experiment [1] came to 0%; in experiment [2], 0%; in experiment [3], 8%; in experiment [4] it was 0%; in experiment [5] it was 19%; in experiment [6], 16%. The “%Inh” value in experiment [7], in [8], in experiment [9] and in [10] was 0% in each case.

In the case of `CCn1c(-c2nonc2N)nc2c(C#CC(C)(C)O)nc(OC[C@H](N)c3ccccc3)cc21` [GSK943949], the “%Inh” value stood at 11% in experiment [1]; 4% in experiment [2]; 0% in experiment [3]; 0% in experiment [4]; 0% in experiment [5]; 1% in [6]. Moreover, the “%Inh” value amounted to 0% in experiment [7], 3% in [8], 20% in experiment [9] and 0% in experiment [10].

On to `c1ccc(-c2cnc3nccnn23)cc1` [AH20685], for which the “%Inh” value is given as 0% in [1]; 0% in experiment [2]; 0% in experiment [3]; 0% in experiment [4]; 10% in [5]; 0% in experiment [6]. For the same compound, the “%Inh” value in experiment [7] is on record as 0%; in experiment [8] it was 43%; in [9], 0%; in experiment [10] it was 18%.

Turning to `COc1cc(Nc2nccc(-c3c(-c4cccc(NC(=O)c5c(F)cccc5F)c4)nn4ccccc34)n2)cc(OC)c1OC` [GSK323521], the “%Inh” value in experiment [1] is given as 17%; in experiment [2], 0%; in [3] it was 12%; in experiment [4], 0%; in [5], 27%; in [6], 41%. Besides, the “%Inh” value was 0% in [7], 98.4% in experiment [8], 20% in [9] and 11% in experiment [10].

In the case of `O=C(NC1CCN(c2ccnc(Nc3ccc(F)cc3)n2)C1)c1cc2ccccc2s1` (centres unmarked) [GSK1379716], the “%Inh” value in [1] is 0%; in experiment [2], 3%; in experiment [3], 16%; in experiment [4] it was 13%; in [5], 25%; in experiment [6], 20%. For the same compound, the “%Inh” value came out at 0% in experiment [7], 0% in experiment [8], 3% in [9] and 18% in [10].

Turning to `CCCCc1nn2ncccc2c1-c1ccnc(Nc2ccc(N3CCN(C)CC3)cc2)n1` [GW684941], the “%Inh” value in [1] was determined as 97.9%; in experiment [2], 96.9%; in experiment [3] it was 89%; in [4], 68%; in experiment [5], 91.9%; in experiment [6], 98%. Also, the “%Inh” value is reported as 93.3% in [7], 99.5% in experiment [8], 95.6% in experiment [9] and 95% in [10].

For the origin of these results see publication PMC5540273 (PLoS ONE, 2017).
